The results in this text go back to the supplement of paper PMC6555819.

The assay concerns VDR:RXRa (NR concentration 270 nM, RXRa partner concentration 90 nM). The assay is described as follows: PBM binding z-score (relative to random genomic background probes); higher = stronger binding; sequences stand for … in GC…GCGATTGACAGCGTAGAATGAAGG
The protocol: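 Protein-binding microarray (Agilent 4x180K custom design, double-stranded 60-nt probes: 5' GC cap, 34-nt variable region, 24-nt constant primer region; full probe sequence given). Purified or IVT nuclear receptor:RXRα heterodimers (3:1 NR:RXRα, mostly 270:90 nM) or homodimers were incubated for 1 h in PBS with 2% milk and no ligand, then detected with Alexa488 antibodies. Fluorescence from o1-orientation probes (~5 replicates averaged) was converted to z-scores against 500 random hg19 background probes. Variable regions are seed direct-repeat (DR0–DR5) sites, all their single-nucleotide variants and half-site ablations.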
The sequence AGAATGAGGTTAAGATCAGCGAAACAGAATACAT yielded a PBM binding z-score of 0.872.
For GCTGCTAGGTCAAGTTGGTCAGCTAACGGGTACG, the PBM binding z-score came to 2.17.
For ACTAGTTGGTCAGCTGAGGTCCCACACAATTCGG the value was -0.0724; for TGAATGAGGTTATAAGATCAGAGAACGTTGCAAA, 0.965; for ATTGAAAGGTCGAAGGTGAGTATACCCACCCGAA, 3.13.
Take TTACCAAGCTGAGCTGAGGTCGTTGATCCAACTC: the PBM binding z-score stood at 0.877.
For the sequence CGTCAAAGTTCAACTAAGGTAAAGTAAAGCACGC, the PBM binding z-score came out at 4.64.
In turn, GATATTAGTTGAAAGGGCAACCGAATGATTCTCG registered a PBM binding z-score of 0.661.
In turn, TCTCGGGGGACACGAAGGTCAGAGCTTTCCAGAG registered a PBM binding z-score of 3.72.
Turning to TCTATTATTTGAAGGGCAACCGACGAGTCCGTTT, the PBM binding z-score was found to be 1.55.
For the sequence CCAGACAGGTGATAAGGTAACTCAGCCTCGATTA, the PBM binding z-score was -0.000379.
Sequence GCTATTAGTTGAAAGGTCAACCGAATGATTCTCG yielded a PBM binding z-score of 4.71.
Regarding ATCGAACGGTCGAAGGTGAGTATACCCACCCGAA, the PBM binding z-score was -0.202.
With AATACAGGGTCAGCGTAGGCCAGAGTACGCACAG, the PBM binding z-score was 3.44.
On to TAGCCTAGGTCAGATCGGGCTAGTATACGCTATA, for which the PBM binding z-score came out at 0.302.
For CTTCCAAGGTCATAGGAGGTCAGTGAAGACAGAT the value was 6.66.
Sequence TCATATAGGTAAAAGGTTAAAGTCGGTGTGGTAA showed a PBM binding z-score of 2.73.
Take TTACCAAGGTGAAAGCTCGTTGATGCACGCCTTG: the PBM binding z-score was -0.288.
GTACAAAGGTGAATAGGTCGTTGATGAGTAGGCG displayed a PBM binding z-score of 2.18.
For CCTAGTTGCTCAGGAGGTCACACACCGGATATGA, the PBM binding z-score stood at 3.76.
ATATGTAGGTTAACGGTCATTCAGGTTGGTTCGC displayed a PBM binding z-score of 2.32.
In turn, ACTAGCAGGCCAAGGGTCACTCATGATTAGTCCG displayed a PBM binding z-score of 2.64.
On to AGTCAAAGTTCAGGACAAGGTAACGTAAAGCACG, for which the PBM binding z-score is 2.55.
Regarding CATACAGGGTCAGCTCGGCCAGAGTAGGGACGGC, the PBM binding z-score is 3.32.
For ATCTCTAGGTAAAGCTCAGTGAAAGATCGATAGA the value was -0.295.
For TCTATTAGTTGAAGGGCAAGCGACGAGTCCGTTT the value was 0.979.
TCATATAGGTAAAAGTTGAAAGTCGGTGTGGTAA: the PBM binding z-score turned out to be 1.21.
TGAATTAGGTTAAAGATCAGGGAACGTGGCGTCG registered a PBM binding z-score of 0.374.
Consider ATCTCTAGGTAAGACTCAGTTCAGTGAAGAACGC, for which the PBM binding z-score turned out to be 0.833.
For TCCCGGAGGACACGAAGGTCAGAGCTTTCCAGAG, the PBM binding z-score is 2.15.
On to AATACAGGGTCATCGTAGGCCCGAGTACGCACAG, for which the PBM binding z-score amounted to 4.95.
In the case of ATCTCTAGGGAACAAGTTCAGTGAAAGAGAGGAC, the PBM binding z-score was 1.48.
In turn, ACTTACGGGTCAACGAGGTGATAGCACGCGTATA gave a PBM binding z-score of 6.61.
For the sequence AGTCAAAGTTCACTAGGTAACGTTAGATTCAGCT, the PBM binding z-score was 4.07.
As for ACTTACGGGTCAACGAGGTTATCGCACGCGTATA, the PBM binding z-score stood at 7.77.
In the case of TCATATAGGTAAAGGTGAATGTCGAACGATATGA, the PBM binding z-score is 0.919.
For CGAACTAGGTCAGGACAGGACAGTGAAGGATGAT the value was 0.943; for CCGCCTGGGGCATAAGGTTACCATAAGCCAGCCC, 0.151; for TCTTGTAGATCAGCAGGCTAAGAAAGCTGGCCAA, -0.106.
CGTCCAAGTTCAAAGGTCAGTGAAGAGATGACGG yielded a PBM binding z-score of 6.37.
